Measurements taken from PubChem BioAssay AID652040 (Broad Institute, 2013).
Measured potencies and affinities stand elsewhere. A number with no mark means an inactive call.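 Rule for the calls: active = falling luciferase signal whose fitted half-maximal concentration is at most twice the top tested dose; inconclusive = flat inhibition between 30 and 70% or a poor curve fit; inactive = the rest.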

Experiment: off-target signal loss in HeLa-CEM21 co-culture – HeLa F-luc CTL cells, cherry-picked, counter-screen for HIV-1 Env fusion inhibitor project, dose response (AID 652040);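 note: 0% = median of neutral control wells and -100% = doxycycline 40 µg/mL wells; more negative values mean stronger loss of luciferase signal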
Conditions: HeLa-F-luc CTL cells with CEM21, firefly luciferase counterscreen; series mostly up to 35 µM; activity change, negative = inhibition: at the top concentration

SMILES	activity change, negative = inhibition
CCCc1cc(C(=O)NCc2ccc(OC)cc2)no1	15.4%
COc1ccc(OC2C(=O)N(Cc3ccc4c(c3)OCO4)C2c2cccs2)cc1 (configuration not stated)	55.8%
COC(=O)[C@@]1(Cc2ccc(F)cc2)[C@H]2c3cc(C(=O)N(C)C)n(CCO)c3C[C@H]2CN1C(=O)c1ccccc1	15%
C=CC[n+]1c(-c2ccc(C)cc2)csc1NNC(=O)Nc1ccccc1	-1.26% [at 16 µM]
CC1(C)N=C(N)N=C(N)N1CCCCc1ccccc1	-18.5%
N#Cc1c(NCc2ccccc2)ccnc1NCc1cccnc1	-7.24%
O=C(COC(=O)c1cccc(S(=O)(=O)N2CCOCC2)c1)NCc1ccccc1	5.14%
CCCCOc1ccc(S(=O)(=O)Nc2cccnc2)cc1	4.95%
COc1ccc(/C(C)=N/NC(=O)c2cccc(S(=O)(=O)N3CCCC3)c2)c(O)c1	27.9% [at 8 µM]
O=C(NNS(=O)(=O)c1ccc(F)cc1F)C1Cc2c(ccc3ccccc23)O1 (configuration not stated)	14.4%
COc1ccc(NS(=O)(=O)c2ccc3c(c2)OCCO3)cc1OC	-7.49%
COCC(C)n1c(-c2ccc3c(c2)NC(=O)CO3)csc1=Nc1ccc(OC(F)F)cc1 (configuration not stated)	3.74%
COc1ccccc1S(=O)(=O)n1cc(Cc2ccccc2)c(N)n1	0.656%
O=C(OCCOc1cccc(Cl)c1)c1cc(S(=O)(=O)N2CCCCC2)ccc1N1CCOCC1	-3.57%
Cc1ccc(-n2nnnc2-c2cnn(-c3ccc(F)cc3)c2C(F)(F)F)cc1	12.4%
CCN(CC)CCN(C(=O)c1cc(Cl)sc1Cl)c1nc2cc3c(cc2s1)OCO3	35.2%
O=C(c1cc(COc2cccc(C(F)(F)F)c2)on1)N1CCC(c2ccncc2)CC1	13.2%
